Screening data from PubChem BioAssay.
This is a sample that favours compounds with a hit; in the whole collection about 2.5% have one here.
ASK1 primary: ASK1 kinase inhibitors, primary screen, biochemical, AlphaScreen | Mitogen-activated protein kinase kinase kinase 5 (Homo sapiens), Q99683 | AlphaScreen MKK6 phosphorylation by ASK1, luminescence | inhibition, % at 7.44 µM | 0.99% of 22,000 active | AID 1159602, 2016; in the data active = inhibition above about 35%
ULK1 inh: ULK1 kinase inhibitors, primary screen, biochemical, AlphaScreen; AlphaScreen Atg13 phosphorylation by ULK1, luminescence; inhibition, % at 5.96 µM; 1.9% of 30,000 active; in the data active = inhibition above about 43%
AlphaScreen intf: AlphaScreen signal interference by compounds, dose response, artefact control for ASK1 inhibitor project, biochemical, TruHits beads | 20% of 220 active | IC50, µM | signal interference counterscreen | shares compounds with ASK1 primary;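 active = IC50 of 10 µM or lower in the counterscreen; inactive = IC50 above 10 µM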;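 note: loss of AlphaScreen light from TruHits beads alone with no ASK1 enzyme present; potency of signal reduction so a low IC50 flags an assay artifact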
Each line names hits and unclear results; the compound was inactive in the other large screens (follow-up assays come after a bar, where shown).

CC(C)NC(=O)c1cccc(NC(=O)Nc2ccc(-c3ccnc4[nH]ccc34)cc2)c1	ASK1 primary 39 | AlphaScreen intf inactive
O=c1[nH]cccc1-c1ccc(Nc2nccc(-c3ccc4nc(C5CC5)[nH]c(=O)c4c3)n2)cc1	ASK1 primary 43, ULK1 inh 70 | AlphaScreen intf inactive
CC(=O)c1cccc(-c2nc(NCCCN3CCCC3=O)c3ncn(C(C)C)c3n2)c1	none
COc1cc(Nc2nc(-c3ccc(C(N)=O)cc3)ncc2C)cc(OC)c1OC	ASK1 primary 61, ULK1 inh 55 | AlphaScreen intf inactive
C=C(C)Cn1c(SC(C)CC)nc2c1c(=O)[nH]c(=O)n2C (stereo unspecified)	none (no result: ASK1 primary)
c1ccc(OCCNc2nc(N3CCOCC3)nc3nc[nH]c23)cc1	none
Cc1ncn(-c2ccc(Nc3ncc(Cl)c(Nc4ccccc4-c4ncn(C)n4)n3)cc2)n1	none
COc1cn(CC(=O)Nc2ccccc2)c(CN2CCN(c3ccc(F)cc3)CC2)cc1=O	none (no result: ASK1 primary)
O=C1CCCN1CCCNc1ccnc(Nc2ccc(-n3ccnc3)cc2)n1	none
O=C(Nc1ccc(N2CCOCC2)cc1)C1CCN(c2ccc(Nc3ccc(C(F)(F)F)cc3)nn2)CC1	none
CN(C)c1cccc(Nc2ccc(-n3cc(CC(=O)Nc4ccc5c(c4)OCO5)c4ccccc43)nn2)c1	ASK1 primary 43 | AlphaScreen intf inactive
O=C(O)c1cc(O)c(O)c(O)c1	none (no result: ASK1 primary)
O=C(Cc1cn(-c2ccc(Nc3nccc4ccccc34)nn2)c2ccccc12)Nc1ccc2c(c1)OCO2	ASK1 primary 46 | AlphaScreen intf inactive
Cc1cnc(-c2ccc(C(N)=O)cc2)nc1Nc1ccc(N2CCOCC2)cc1	ASK1 primary 36 | AlphaScreen intf inactive
FC(F)(F)c1ccc(Cn2cnc3c(NC4CCN(Cc5ccccc5)CC4)nc(Nc4ccccc4)nc32)cc1	none
COc1ccc(CNC(=O)C/C(C)=N/NC(=O)COc2ccc(OC)cc2)cc1	none (no result: ASK1 primary)
COc1cc(Nc2cc(C)nc(NCc3cccnc3)n2)cc(OC)c1OC	none
COc1cc(Nc2ncnc3nc(-c4ccc(C(N)=O)cc4)[nH]c23)cc(OC)c1OC	none
c1ccc(CCn2ncc(-c3ccnc(Nc4ccc(N5CCOCC5)cc4)c3)c2Nc2ccccc2)cc1	ASK1 primary 41 | AlphaScreen intf inactive
c1ccc2c(c1)OCC(c1nc(N3CCOCC3)c3cc(-c4cn[nH]c4)ccc3n1)O2 (stereo unspecified)	ASK1 primary 37 | AlphaScreen intf inactive
COc1ccc(CCNc2cc(Nc3nc4ccccc4n3C)nc(N)n2)cc1	none
CC(=O)OC[C@H]1O[C@@H](OC(C)=O)[C@H](OC(C)=O)[C@@H]1OC(C)=O	none (no result: ASK1 primary)
O=C(Cc1cn(-c2ccc(Nc3ccc(N4CCOCC4)cc3)nn2)c2ccccc12)Nc1ccccc1	none
CN1CCN(c2ncn(-c3ccc(Nc4nccc(-c5cc(F)cc(N6CCC(O)CC6)c5)n4)cc3)n2)CC1	none
O=C(Nc1ccc(N2CCOCC2)cc1)c1csc(Nc2ccncn2)n1	none
NC(CO)C(=O)O (stereo unspecified)	none (no result: ASK1 primary)
c1ccc(CCn2nc(-c3ccnc(Nc4ccc(N5CCOCC5)cc4)c3)cc2Nc2ccccc2)cc1	ASK1 primary 56 | AlphaScreen intf inactive
CN(C)c1cccc(Nc2ccc(-n3cc(CC(=O)Nc4ccc(N5CCOCC5)cc4)c4ccccc43)nn2)c1	ASK1 primary 44 | AlphaScreen intf inactive
O=C(Nc1ccccc1)c1ccccc1Nc1ccnc(Nc2ccc(N3CCOCC3)cc2)c1	ASK1 primary 37 | AlphaScreen intf inactive
COc1cc(Nc2nc(N3CCc4ccccc4C3)nc3c2ncn3C(C)C)cc(OC)c1OC	ASK1 primary 40 | AlphaScreen intf inactive
CC(=O)Nc1ccc(NC(=O)c2cccc(N3CCOCC3)c2)cc1	none
CC(C)CNC(=O)c1ccc2c(c1)CC(c1nc3ncc(-c4ccnc(N)n4)cc3[nH]1)CO2 (stereo unspecified)	ASK1 primary 42 | AlphaScreen intf inactive
